Compounds with a hit are over-represented: about 2.3% of the library has one in this group of screens.
KLK7 zymogen act = proKLK7 zymogen activators, primary screen, biochemical, fluorescence intensity. Kallikrein-7 (Homo sapiens), P49862. hit rate 0.9% among 370,000. purified proKLK7, EDANS-DABCYL substrate fluorescence; 100% is mature enzyme control, 0% vehicle. activation, % at 7 µM;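 active = activation above the mean of all tested compounds plus 3 SD, computed per campaign excluding outliers beyond control limits, cut at about 13% in these data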
ADAM17 inh = ADAM17 inhibitors, primary screen, biochemical, QFRET | Disintegrin and metalloproteinase domain-containing protein 17 (Homo sapiens), P78536 | recombinant ADAM17, EDANS/DABCYL FRET peptide cleavage | inhibition, % at 6.95 µM | hit rate 0.83% among 370,000 | AID 720648, 2013;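 active = inhibition above the mean of compounds lying between control limits plus 3 SD, set per campaign, cut at about 8.5% in these data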;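 note: 0% = DMSO-only wells as the low control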
ADAM10 inh = human ADAM10 inhibitors, primary screen, biochemical, QFRET, HTS; Disintegrin and metalloproteinase domain-containing protein 10 (Homo sapiens), O14672; recombinant ADAM10, EDANS/DABCYL FRET peptide cleavage, 3 h; inhibition, % at 7 µM; hit rate 0.62% among 370,000; AID 720582, 2013;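 active = inhibition above a per-campaign cutoff equal to the mean of compounds falling between control-based bounds plus 3 SD, cut at about 20% in these data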;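 note: 0% = DMSO wells while the 100% control is not disclosed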
Target sequence (O14672 214-748 limits assumed): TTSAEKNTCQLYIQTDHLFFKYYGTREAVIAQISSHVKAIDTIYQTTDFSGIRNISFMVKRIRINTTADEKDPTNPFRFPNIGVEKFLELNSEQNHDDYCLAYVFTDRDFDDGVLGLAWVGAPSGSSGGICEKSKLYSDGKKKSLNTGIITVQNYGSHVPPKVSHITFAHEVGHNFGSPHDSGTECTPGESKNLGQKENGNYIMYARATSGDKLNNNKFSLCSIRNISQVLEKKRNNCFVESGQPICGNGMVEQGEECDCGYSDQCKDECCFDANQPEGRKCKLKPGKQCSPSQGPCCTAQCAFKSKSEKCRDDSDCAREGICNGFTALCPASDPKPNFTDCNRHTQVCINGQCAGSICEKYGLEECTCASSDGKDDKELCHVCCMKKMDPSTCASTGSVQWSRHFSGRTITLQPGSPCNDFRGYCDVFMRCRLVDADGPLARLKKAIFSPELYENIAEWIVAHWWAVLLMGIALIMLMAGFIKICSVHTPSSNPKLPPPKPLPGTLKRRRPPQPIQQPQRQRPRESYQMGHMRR
V-ATPase pH = regulators of yeast V-ATPase proton pumping, primary screen, pHLuorin cytosolic pH fluorescence | S. cerevisiae | hit rate 0.37% among 350,000 | response, % at 10 µM; in the data active = response mostly above about 7.3%, no sharp cut-off; inactive = mostly below about 5.4%; note: actives read high
ADAM10 confirm = human ADAM10 inhibitors, confirmation, biochemical, QFRET, triplicate; shares compounds with ADAM10 inh; ADAM10 QFRET peptide cleavage, EDANS fluorescence; inhibition, % at 6.95 µM; hit rate 1% among 2,100; AID 743208, 2013;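 active = inhibition above about 20% chosen separately for each screening run, limit read from the data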;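 note: 0% = DMSO wells and 100% = marimastat wells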
ADAM17 counter = ADAM17 inhibitors, counter-screen for ADAM10 exosite inhibitor project, biochemical, QFRET, high throughput. shares compounds with ADAM10 inh. hit rate 0.5% among 2,100. inhibition, % at 6.95 µM. ADAM17 QFRET peptide cleavage, EDANS fluorescence;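 active = mean triplicate inhibition above the solvent-only control wells' mean plus 3 SD, cut at about 12% in these data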;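 note: 0% = DMSO wells and 100% = marimastat wells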
ADAM10 counter = ADAM10 inhibitors, counter-screen for ADAM17 exosite inhibitor project, biochemical, FRET, human ADAM10; shares compounds with ADAM17 inh; recombinant ADAM10, EDANS/DABCYL FRET peptide cleavage, 3 h; inhibition, % at 6.95 µM; hit rate 47% among 2,900; AID 743256, 2014;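 active = mean inhibition over the triplicate runs exceeds the activity threshold set in the earlier primary screen, cut at about 20% in these data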;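 note: 0% = DMSO wells and 100% = marimastat wells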
ADAM17 confirm = ADAM17 inhibitors, hit retest, confirmation, biochemical, QFRET peptide cleavage | shares compounds with ADAM17 inh | recombinant ADAM17, EDANS/DABCYL QFRET peptide cleavage | inhibition, % at 6.95 µM | hit rate 65% among 2,900 | AID 743257, 2014;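 active = mean inhibition across replicates above the hit cutoff set in the primary screen, cut at about 8.5% in these data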;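 note: 0% = DMSO wells and 100% = marimastat wells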
* hit, by the source's call; · = no result given.

SMILES | KLK7 zymogen act | ADAM17 inh | ADAM10 inh | V-ATPase pH | ADAM10 confirm | ADAM17 counter | ADAM10 counter | ADAM17 confirm
Nc1nc(-c2ccc(Br)cc2)c(S(=O)(=O)c2ccccc2)s1 | 0 | 3 | 5 | -2 | · | · | · | ·
C=C(C)COc1ccc(-c2n[nH]c(C)c2Oc2ccccc2OC)c(O)c1 | -1 | 12* | 26* | -2 | 11 | 3 | 41* | 20*
CC(C)C1C(=O)N(Cc2cn(CCC3OCCO3)nn2)CCS(=O)(=O)N1Cc1ccc(-c2ccc(F)cc2Cl)cc1 (stereo not given) | 0 | 10* | 24* | · | 6 | 2 | 33* | 17*
CC(=NNC(=O)CSc1nnc(-c2ccc(C(C)(C)C)cc2)n1-c1ccccc1)c1cccc2ccccc12 | 0 | 8.9* | 23* | · | 14 | 4 | 17 | 13*
COc1ccc(CNc2nc(-c3ccccc3)nc3ccccc23)cc1OC | 0 | 13* | 22* | -2 | 7 | 3 | 24* | 17*
C#CCOc1ccc(C2C3=C(CC(C)(C)CC3=O)N(CC(=O)O)C3=C2C(=O)CC(C)(C)C3)cc1OC | 0 | -9 | -30 | 0 | · | · | · | ·
CCCCCCn1c(=O)n2n(c1=O)C[C@]1(OC(=O)NCc3ccccc3F)CN(S(=O)(=O)c3ccc(C)cc3)C[C@]1(O)C2 | 0 | 14* | 37* | -1 | 4 | 2 | 33* | 16*
O=C(O)c1ccccc1/C=N/NC(=O)C1CCCCC1 | 0 | 3 | 6 | -5 | · | · | · | ·
CCOC(=O)[C@@H]1[C@H]2COc3ccc(Br)cc3[C@@H]2N2C(=O)N(c3ccc(C)cc3)C(=O)[C@]12C | 0 | -1 | 9 | 1 | · | · | · | ·
COC(=O)[C@]12C[C@H](CC(=O)NCc3cccc(C(F)(F)F)c3)C(=O)N(Cc3ccccc3)C1=C[C@H](C1CCCC1)O[C@@H]2C | 0 | 6 | 13 | · | · | · | · | ·
Cc1ccc(-c2c(C(=O)NCC(C)C)oc(=O)c3ccccc23)cc1 | 0 | -1 | -6 | · | · | · | · | ·
O=C(NCc1ccccc1)C1=C[C@H](c2ccc(Br)cc2)C[C@H](OCc2ccc(CO)cc2)O1 | 1 | 9.9* | 21* | 2 | 12 | 4 | 28* | 18*
Cc1ccc(S(=O)(=O)c2cccc(S(=O)(=O)N3CCCC3)c2)cc1S(=O)(=O)N1CCCC1 | 1 | 17* | 29* | 1 | -1 | 0 | 17 | 8
CCOCCOC(=O)c1[nH]c2c(c1C)C(=O)CC(c1ccc(N(C)C)cc1)C2 (stereo not given) | 0 | 2 | -3 | -2 | · | · | · | ·
CCOC(=O)CCCc1c[nH]c2ccccc12 | 0 | -4 | -6 | 5 | · | · | · | ·
COc1cccc(NC(=O)C(Sc2nnc(-c3ccncc3)n2-c2ccc(Cl)cc2)c2ccccc2)c1 (stereo not given) | 0 | 14* | 38* | 1 | 9 | 3 | 30* | 16*
COc1ccc(-c2cc(C(F)F)n3ncc(C(=O)N4CCc5ccccc54)c3n2)cc1 | 0 | -1 | -8 | -2 | · | · | · | ·
CCOc1ccc(NS(=O)(=O)c2cc(NC(=O)c3ccc(C)cc3)ccc2Cl)cc1 | 1 | 13* | 28* | -2 | 8 | 2 | 39* | 22*
Cc1cc(Cl)ccc1NC(=S)NCCc1ccc(Cl)cc1 | 1 | 9.8* | 25* | 7 | 3 | 1 | 17 | 8
c1ccc(Nc2nnc(-c3ccc4c(c3)OCO4)o2)cc1 | 0 | -4 | -10 | · | · | · | · | ·

Screening results deposited in PubChem BioAssay by several laboratories.
